The record followed here is PubChem BioAssay (Tox21).

Structures are written as SMILES. Inconclusive results are not listed. Activity calls are given as the source filed them. The call rests on the fitted dose curve; in most records, active means well fitted curve in the direction sought with a large enough effect in the repeat runs; inconclusive means weak or mixed curves; inactive means no such curve, though single readings can be large; an effect the other way counts as inactive or inconclusive.

Assay [1] in a line: A CellTox Green Cytotoxicity Assay to monitor cytotoxicity in HepG2 cells - 8 hour (AID 1224890). Further: nearly all actives have a fitted effect of over 45% in size. As to conditions: CellTox Green fluorescence; series mostly up to 76.8 µM. The method in brief:
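Using 1536-well format, dye-containing HepG2 suspension was seeded, allowed 5 h at 37 C/5% CO2, dosed by pintool with compounds, positive and negative controls, and imaged for fluorescence across 40 h.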

Assay [2] in a line: qHTS assay to identify small molecule antagonists of the estrogen receptor alpha (ER-alpha) signaling pathway using the BG1 cell line in the presence of 0.1 nM 17-beta-estradiol - cell viability counter screen (AID 1259241). Further: nearly all actives have a fitted effect of over 40% in size. As to conditions: VM7Luc4E2 (BG1) viability, CellTiter-Fluor protease, 22 h, 0.1 nM estradiol agonist added; series mostly up to 92.4 µM. The method in brief:
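Measures cytotoxicity alongside the ER-alpha antagonist readout: VM7Luc4E2 cells, charcoal-stripped serum, 0.1 nM 17beta-estradiol final, 22 hr compound incubation at 37C, CellTiter-Fluor fluorescence.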
For orientation: Quantitative high-throughput screening tests each substance at several concentrations.

A short description of assay [3]: qHTS assay to identify small molecule antagonists of the androgen receptor (AR) signaling pathway using the MDA cell line in the presence of 0.5 nM R1881 - cell viability counter screen (AID 1259242). Further: nearly all actives have a fitted effect of over 45% in size. As to conditions: MDA-kb2 viability, CellTiter-Fluor protease fluorescence, 16 h; series mostly up to 92.4 µM. In short, it runs like this: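 Viability of MDA-kb2 cells was multiplexed with the luciferase AR readout; after 16 hr with compounds and R1881 at 0.5 nM final, CellTiter-Fluor fluorescence was recorded.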

For assay [4], the target named is Estrogen receptor (Homo sapiens) (UniProt P03372). In words: qHTS assay to identify small molecule antagonists of the estrogen receptor alpha (ER-alpha) signaling pathway using the BG1 cell line in the presence of 0.1 nM 17-beta-estradiol (AID 1259244). Further: nearly all actives have a fitted effect of over 50% in size. Conditions: VM7Luc4E2 (BG1) ERE-luciferase, antagonist mode, 0.1 nM E2, 22 h; series mostly up to 92.4 µM. The method in brief: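 Estradiol at 0.1 nM (final) stimulates the endogenous ER-alpha of VM7Luc4E2 cells carrying an ERE-driven luciferase; compounds are co-incubated 22 h at 37C and luciferase output quantified by luminescence.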
Sequence of Estrogen receptor (Homo sapiens) (P03372 whole entry, looked up): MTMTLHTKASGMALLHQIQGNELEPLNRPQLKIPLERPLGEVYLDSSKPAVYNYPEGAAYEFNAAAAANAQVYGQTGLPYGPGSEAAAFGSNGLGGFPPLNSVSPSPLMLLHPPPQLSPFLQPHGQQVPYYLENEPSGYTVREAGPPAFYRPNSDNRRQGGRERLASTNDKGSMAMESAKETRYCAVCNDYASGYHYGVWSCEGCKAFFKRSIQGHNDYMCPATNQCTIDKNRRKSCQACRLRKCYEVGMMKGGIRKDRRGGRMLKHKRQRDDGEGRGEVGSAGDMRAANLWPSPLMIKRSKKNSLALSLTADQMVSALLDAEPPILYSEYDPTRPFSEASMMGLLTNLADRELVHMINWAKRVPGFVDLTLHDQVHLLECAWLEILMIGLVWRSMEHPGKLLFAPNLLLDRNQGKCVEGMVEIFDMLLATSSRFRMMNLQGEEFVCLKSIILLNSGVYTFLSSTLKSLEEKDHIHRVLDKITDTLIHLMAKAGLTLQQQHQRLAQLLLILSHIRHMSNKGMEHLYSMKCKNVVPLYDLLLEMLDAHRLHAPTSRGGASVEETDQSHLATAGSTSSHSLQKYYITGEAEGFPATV

Assay [5] can be described thus: qHTS assay to identify small molecule HDAC inhibitors (AID 1259364). Further: potency means the concentration at half of the fitted maximal effect.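 Further: wild-type HCT-116 cells with endogenous class I/II HDAC activity; nearly all actives have a fitted effect of over 45% in size.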 As to conditions: HCT-116 HDAC-Glo I/II luminescence, 2 h; series mostly up to 92.4 µM. The method in brief: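 Read-out: luminescence of HDAC-Glo I/II reagent, 30 min RT, reflecting class I/II deacetylase activity in whole HCT-116 cells pre-exposed 2 h to DMSO-dissolved compounds.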
Assay [6] in a line: qHTS assay to identify small molecule HDAC inhibitors - cell viability counter screen (AID 1259365). Further: nearly all actives have a fitted effect of over 50% in size. Conditions: HCT-116 viability, CellTiter-Glo ATP luminescence, 2 h; series mostly up to 92.4 µM. In short, it runs like this:
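Following a 2hr exposure of overnight-plated wild-type HCT-116 cells to DMSO-delivered compounds, CellTiter-Glo was added and luminescence recorded after 30min at room temperature.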

Assay [7] is described as follows: qHTS assay to identify small molecule agonists of the sonic hedgehog signaling (Shh) pathway - cell viability counter screen (AID 1259366). Further: nearly all actives have a fitted effect of over 50% in size. Conditions: NIH/3T3 Gli1-Luc viability, CellTiter-Fluor, 24 h; series mostly up to 92.4 µM. In short, it runs like this: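 After a 4hr attachment at 37C, NIH/3T3 cells bearing an integrated Gli1-driven luciferase reporter were dosed with compounds. Treatment lasted 24hr, with the final hour including CellTiter-Fluor for a fluorescence viability measurement.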

Assay [8] can be described thus: qHTS assay to identify small molecule antagonists of the sonic hedgehog signaling (Shh) pathway - cell viability counter screen (AID 1259367). Further: nearly all actives have a fitted effect of over 55% in size. As to conditions: NIH/3T3 Gli1-Luc viability, CellTiter-Fluor, 24 h; series mostly up to 92.4 µM. In short, it runs like this: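 After a 4 hr settling period, 3T3 Gli1-Luc cells were treated with DMSO-dissolved chemicals and conditioned medium, kept 24 hr at 37C in 5% CO2, and assayed for viability by CellTiter-Fluor fluorescence following 1 hr reagent incubation.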

For `CCC1(CO)COCOC1`, the Potency result in assay [1], in assay [2], in assay [3], in assay [4], in assay [5] and in assay [6] was “inactive” in each case. The Potency result in assay [7] and in assay [8] was “inactive” each time.

With `CN(C)CCC=C1c2ccccc2C=Cc2ccccc21`, the Potency result in assay [1], in assay [2], in assay [3], in assay [4], in assay [5] and in assay [6] was “inactive” each time. Moreover, the Potency result in assay [7] and in assay [8] was “inactive” in each case.

With `CC(C)=CC(=O)C=C(C)C`, the Potency result in assay [1], in assay [2], in assay [3], in assay [4], in assay [5] and in assay [6] was “inactive” each time. For the same compound, the Potency result in assay [7] and in assay [8] was “inactive” each time.

Take `O=C=Nc1ccc(Cl)c(Cl)c1`: the Potency result in assay [1], in assay [2], in assay [3], in assay [4], in assay [5] and in assay [7] was “inactive” throughout. Moreover, the Potency result in assay [8] is “inactive”.

Turning to `C=C/C(C)=C/C/C=C(\C)CCC=C(C)C`, the Potency result in assay [1], in assay [2], in assay [3], in assay [4], in assay [5] and in assay [7] was “inactive” in each case. Besides, the Potency result in assay [8] is “inactive”.

Take `O=C(CCc1ccc(O)cc1)c1c(O)cc(O)cc1O`: the Potency entry in assay [1], in assay [2], in assay [3], in assay [4], in assay [5] and in assay [6] was “inactive” each time. Further, the Potency entry in assay [7] and in assay [8] was “inactive” throughout.

On to `C=C(C)C(=O)OCCCCCCCCCCCCC`, for which the Potency result in assay [1], in assay [2], in assay [3], in assay [4], in assay [6] and in assay [7] was “inactive” throughout. Moreover, in assay [8], the Potency entry was “inactive”.

Regarding `CCC(C)COC(=O)CC(C)C` (stereo unspecified), the Potency result in assay [1], in assay [2], in assay [3], in assay [4], in assay [5] and in assay [6] was “inactive” in each case. For the same compound, the Potency result in assay [7] and in assay [8] was “inactive” throughout.

On to `Cc1ccc(CO)cc1`, for which the Potency result in assay [1], in assay [2], in assay [3], in assay [4], in assay [5] and in assay [6] was “inactive” throughout. For the same compound, the Potency entry in assay [7] and in assay [8] was “inactive” in each case.

Consider `CC=C(Cl)Cl`, for which the Potency result in assay [1], in assay [2], in assay [3], in assay [4], in assay [5] and in assay [6] was “inactive” each time. For the same compound, the Potency result in assay [7] and in assay [8] was “inactive” throughout.

Regarding `N#CCCN(CCO)CCO`, the Potency entry in assay [1], in assay [2], in assay [3], in assay [4], in assay [5] and in assay [6] was “inactive” throughout. For the same compound, the Potency result in assay [7] and in assay [8] was “inactive” each time.

As for `c1ccc2sc(SN(C3CCCCC3)C3CCCCC3)nc2c1`, the Potency result in assay [1], in assay [2], in assay [3], in assay [4], in assay [5] and in assay [6] was “inactive” in each case. The Potency result in assay [7] and in assay [8] was “inactive” throughout.

On to `COC(=O)CS`, for which the Potency entry in assay [1], in assay [2], in assay [3], in assay [4], in assay [6] and in assay [7] was “inactive” in each case. Also, in assay [8], the Potency result was “inactive”. Further, the Potency in assay [5] is 26.3 µM (active).

For `C=C(C)C(=O)OCCOCCOC(=O)C(=C)C`, the Potency entry in assay [1], in assay [2], in assay [3], in assay [4], in assay [5] and in assay [6] was “inactive” each time. Further, the Potency entry in assay [7] and in assay [8] was “inactive” in each case.

`CCC=CC#N`: the Potency result in assay [1], in assay [2], in assay [3], in assay [4], in assay [6] and in assay [7] was “inactive” throughout. In addition, in assay [8], the Potency result is “inactive”.
